Source: PubChem BioAssay (NCATS)
Results filed as inconclusive are left out. Activity calls are given as the source filed them. Calls come from the whole dose curve; as a rule, active = well fitted curve in the direction sought with a large enough effect; inconclusive = small, poorly fitted or top-dose-only effect, or another doubt; inactive = no such curve, though single readings can be large; an effect the other way counts as inactive or inconclusive.

Legend:
[1] = qHTS of pediatric cancer cell lines to identify multiple opportunities for drug repurposing: Primary screen for TC32 cells (AID 1347089); note: nearly all actives have a fitted effect of over 60% in size
Method in brief: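 Luminescent CellTiter-Glo read-out of metabolically active TC32 cells after 48 h compound exposure. Primary: MIPE 11-point, 0.78 nM–46 µM; NPC 8-point, 0.59 nM–46 µM. Confirmatory: 11-point dilutions.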

[2] = qHTS of pediatric cancer cell lines to identify multiple opportunities for drug repurposing: Primary screen for DAOY cells (AID 1347090); note: nearly all actives have a fitted effect of over 55% in size
Method in brief: (§1)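 Cell viability, CellTiter-Glo luminescence; 500-1,000 cells/well, 8- or 11-point titration, 48 h compound exposure at 37 degrees C, 5% CO2. Controls: DMSO neutral, bortezomib 2.3 µM final as positive.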

[3] = qHTS of pediatric cancer cell lines to identify multiple opportunities for drug repurposing: Primary screen for SJ-GBM2 cells (AID 1347091)
Method in brief: as §1

[4] = qHTS of pediatric cancer cell lines to identify multiple opportunities for drug repurposing: Primary screen for A673 cells (AID 1347092); note: nearly all actives have a fitted effect of over 45% in size
Method in brief: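 A673 cells (500-1,000 cells/well in growth media) were pre-incubated 5 h at 37 degrees C, then exposed to compounds for 48 h. Viability was read as CellTiter-Glo luminescence; concentration-response curves came directly from the primary screen.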

[5] = qHTS of pediatric cancer cell lines to identify multiple opportunities for drug repurposing: Primary screen for SK-N-MC cells (AID 1347093)
Method in brief: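 Metabolically active cells were quantified by ATP-dependent luminescence (CellTiter-Glo, 15 min at room temperature) following 48 h treatment. Cells had been plated at 500-1,000 per well and settled for 5 h beforehand.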

[6] = qHTS of pediatric cancer cell lines to identify multiple opportunities for drug repurposing: Primary screen for BT-37 cells (AID 1347094)
Method in brief: (§2)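 Following a 5-hour attachment period, cells at 500-1,000/well received compounds and were cultured for 48 hours. CellTiter-Glo was added and luminescence read to estimate viable, metabolically active cells.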

[7] = qHTS of pediatric cancer cell lines to identify multiple opportunities for drug repurposing: Primary screen for NB-EBc1 cells (AID 1347095)
Method in brief: as §2

[8] = qHTS of pediatric cancer cell lines to identify multiple opportunities for drug repurposing: Primary screen for U-2 OS cells (AID 1347096); note: nearly all actives have a fitted effect of over 50% in size
Method in brief: (§3)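 Cells (500-1,000/well) rested 5 h, then received compounds for 48 h; metabolically active cells were measured by CellTiter-Glo luminescence. Final concentrations spanned up to 46 µM (MIPE, 11-point) or 0.59 nM-46 µM (NPC, 8-point) in primary screens, 11-point in follow-ups.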

[9] = qHTS of pediatric cancer cell lines to identify multiple opportunities for drug repurposing: Primary screen for SK-N-SH cells (AID 1347098); note: nearly all actives have a fitted effect of over 65% in size
Method in brief: as §3

[10] = qHTS of pediatric cancer cell lines to identify multiple opportunities for drug repurposing: Primary screen for NB1643 cells (AID 1347099); note: nearly all actives have a fitted effect of over 50% in size
Method in brief: as §2

[11] = qHTS of pediatric cancer cell lines to identify multiple opportunities for drug repurposing: Primary screen for LAN-5 cells (AID 1347100)
Method in brief: as §3

[12] = qHTS of pediatric cancer cell lines to identify multiple opportunities for drug repurposing: Primary screen for BT-12 cells (AID 1347101); note: nearly all actives have a fitted effect of over 25% in size
Method in brief: as §3

[13] = qHTS of pediatric cancer cell lines to identify multiple opportunities for drug repurposing: Primary screen for Rh18 cells (AID 1347102); note: nearly all actives have a fitted effect of over 65% in size
Method in brief: as §3

[14] = qHTS of pediatric cancer cell lines to identify multiple opportunities for drug repurposing: Primary screen for RD cells (AID 1347104); note: nearly all actives have a fitted effect of over 55% in size
Method in brief: as §2

[15] = qHTS of pediatric cancer cell lines to identify multiple opportunities for drug repurposing: Primary screen for MG 63 (6-TG R) cells (AID 1347105); note: nearly all actives have a fitted effect of over 50% in size
Method in brief: as §2

[16] = qHTS of pediatric cancer cell lines to identify multiple opportunities for drug repurposing: Primary screen for control Hh wild type fibroblast cells (AID 1347106); note: nearly all actives have a fitted effect of over 55% in size
Method in brief: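 Cells (500-1,000/well) in growth media were settled 5 h at 37 degrees C, then given compounds for 48 h. Viability was read as CellTiter-Glo luminescence. Primary runs used MIPE at 11 points (0.78 nM-46 µM) and NPC at 8 points (0.59 nM-46 µM); follow-ups used 11 points.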

[17] = qHTS of pediatric cancer cell lines to identify multiple opportunities for drug repurposing: Primary screen for OHS-50 cells (AID 1347103); note: nearly all actives have a fitted effect of over 40% in size
Method in brief: as §3

[18] = qHTS of pediatric cancer cell lines to identify multiple opportunities for drug repurposing: Primary screen for Saos-2 cells (AID 1347097); note: nearly all actives have a fitted effect of over 40% in size
Method in brief: as §2
Potency is the fitted concentration of half-maximal effect.

Row | Structure (SMILES) | Potency [1] | Potency [2] | Potency [3] | Potency [4] | Potency [5] | Potency [6] | Potency [7] | Potency [8] | Potency [9] | Potency [10] | Potency [11] | Potency [12] | Potency [13] | Potency [14] | Potency [15] | Potency [16] | Potency [17] | Potency [18]
1 | C=C1C(=CC=C2CCC[C@]3(C)[C@@H]([C@H](C)C=C[C@H](C)C(C)C)CC[C@@H]23)C[C@@H](O)C[C@@H]1O | 11.7 µM (active) | 1870 nM (active) | 743 nM (active) | 469 nM (active) | 469 nM (active) | 0.968 µM (active) | 526 nM (active) | 3.72 µM (active) | 1.92 µM (active) | 935 nM (active) | 469 nM (active) | 2.17 µM (active) | 0.743 µM (active) | 1.66 µM (active) | 5.9 µM (active) | inactive |  | 
2 | COc1cccc(Nc2c(C(N)=O)cnc3c(C)cc(S(=O)(=O)c4cccc(C(=O)N(C)C)c4)cc23)c1 | inactive | inactive | inactive | inactive | 6450 nM (active) | inactive | inactive | inactive |  |  |  |  | inactive | inactive | inactive |  | 10.6 µM (active) | 
3 | C[C@@]12O[C@@H](C[C@]1(O)CO)n1c3ccccc3c3c4c(c5c6ccccc6n2c5c31)CNC4=O | 1.86 µM (active) | 4690 nM (active) | 235 nM (active) | 743 nM (active) | 37.2 nM (active) | 4.85 µM (active) | 1180 nM (active) |  | 1.92 µM (active) | 1660 nM (active) | 132 nM (active) | 8.63 µM (active) | 3.32 µM (active) | 6.62 µM (active) | 4.69 µM (active) | 23.5 µM (active) |  | 3.32 µM (active)
4 | CCN(CC)CCNC(=O)c1ccc2nc(-c3ccccc3)c(-c3ccc(CN4CCC(n5c(=O)[nH]c6ccccc65)CC4)cc3)nc2c1 | 18.6 µM (active) | 23500 nM (active) | 16600 nM (active) | 1180 nM (active) | 2640 nM (active) | 10.9 µM (active) |  | 3.72 µM (active) | 27.1 µM (active) |  | 5900 nM (active) |  | 2.35 µM (active) | 3.32 µM (active) | 7.43 µM (active) | 9.35 µM (active) |  | 
5 | C=CC(=O)Nc1cccc(Oc2nc(Nc3ccc(N4CCN(C)CC4)cc3)ncc2Cl)c1 | 7.39 µM (active) | 935 nM (active) | 1870 nM (active) | 935 nM (active) | 469 nM (active) | 21.7 µM (active) | 2350 nM (active) | 4.69 µM (active) | 3.83 µM (active) |  | 2640 nM (active) | 17.2 µM (active) | 3.72 µM (active) |  | 7.43 µM (active) | 16.6 µM (active) | 3.06 µM (active) | 
6 | CC(C)(O)c1cc2nc(-c3cnc(N)nc3)nc(N3CCOCC3)c2s1 | 0.466 µM (active) | 148 nM (active) | 235 nM (active) | 372 nM (active) | 11.8 nM (active) | 0.769 µM (active) | 93.5 nM (active) |  | 8.57 µM (active) | 187 nM (active) | 372 nM (active) |  | 0.372 µM (active) | 0.209 µM (active) | 0.0469 µM (active) |  | 0.0306 µM (active) | 0.235 µM (active)
7 | CC1=C(CO)C(=O)O[C@@H]([C@@H](C)[C@H]2CC[C@H]3[C@@H]4C[C@H]5O[C@]56[C@@H](O)C=CC(=O)[C@]6(C)[C@@H]4CC[C@]23C)C1 | 2.34 µM (active) | 743 nM (active) | 372 nM (active) | 372 nM (active) | 132 nM (active) | 2.17 µM (active) | 469 nM (active) | inactive | 3.41 µM (active) | 132 nM (active) |  | 0.769 µM (active) | 2.64 µM (active) |  | 0.743 µM (active) | inactive | 4.85 µM (active) | 
8 | CC=CC1=C(C(=O)O)N2C(=O)[C@H](NC(=O)[C@H](N)c3ccc(O)cc3)[C@@H]2SC1 | inactive | inactive | inactive | 935 nM (active) | 23500 nM (active) |  | inactive | inactive | 19.2 µM (active) | 20900 nM (active) |  |  | inactive | inactive | inactive | inactive |  | 
9 | Cc1c(C)n(Cc2ccc(-c3ccccc3C(=O)O)cc2)c2ccc(C(=O)N[C@@H](C)c3ccc([N+](=O)[O-])cc3)cc12 | inactive | 29.6 nM (active) | 23500 nM (active) | 148 nM (active) | 18.7 nM (active) | 0.968 µM (active) |  | inactive | 3.04 µM (active) | 187 nM (active) |  | 0.769 µM (active) | inactive | 1.66 µM (active) | 18.7 µM (active) | inactive | 2.73 µM (active) | 
10 | C[C@@H]1COC(Nc2ccc3ncnc(Nc4ccc(OCc5nccs5)c(Cl)c4)c3c2)=N1 | inactive | 935 nM (active) | 23500 nM (active) | 935 nM (active) | 2350 nM (active) | 24.3 µM (active) | 2640 nM (active) |  |  | 4690 nM (active) | 16600 nM (active) | 24.3 µM (active) |  | 14.8 µM (active) |  |  |  | 29.6 µM (active)
11 | COc1ccc(-n2nc(C(N)=O)c3c2C(=O)N(c2ccc(N4CCCCC4=O)cc2)CC3)cc1 | inactive | inactive | inactive | 9350 nM (active) | inactive | 12.2 µM (active) | inactive | inactive | inactive | inactive | inactive |  | inactive | inactive | inactive |  | inactive | 
